Screening results as filed in PubChem BioAssay.
TDP1 block = blocks human tyrosyl-DNA phosphodiesterase 1 | 0.28% of 350,000 active | AID 485290 | recombinant TDP1, AlphaScreen DNA substrate cleavage | Potency, µM (highest dose often 130 µM), for inactives: at the highest dose activity change, negative = inhibition, most hits filed as inhibitors | Q9NUW8; note: potency is the fitted concentration of half-maximal effect; nearly all actives have a fitted effect of over 40% in size
Target sequence (Q9NUW8 whole entry, looked up): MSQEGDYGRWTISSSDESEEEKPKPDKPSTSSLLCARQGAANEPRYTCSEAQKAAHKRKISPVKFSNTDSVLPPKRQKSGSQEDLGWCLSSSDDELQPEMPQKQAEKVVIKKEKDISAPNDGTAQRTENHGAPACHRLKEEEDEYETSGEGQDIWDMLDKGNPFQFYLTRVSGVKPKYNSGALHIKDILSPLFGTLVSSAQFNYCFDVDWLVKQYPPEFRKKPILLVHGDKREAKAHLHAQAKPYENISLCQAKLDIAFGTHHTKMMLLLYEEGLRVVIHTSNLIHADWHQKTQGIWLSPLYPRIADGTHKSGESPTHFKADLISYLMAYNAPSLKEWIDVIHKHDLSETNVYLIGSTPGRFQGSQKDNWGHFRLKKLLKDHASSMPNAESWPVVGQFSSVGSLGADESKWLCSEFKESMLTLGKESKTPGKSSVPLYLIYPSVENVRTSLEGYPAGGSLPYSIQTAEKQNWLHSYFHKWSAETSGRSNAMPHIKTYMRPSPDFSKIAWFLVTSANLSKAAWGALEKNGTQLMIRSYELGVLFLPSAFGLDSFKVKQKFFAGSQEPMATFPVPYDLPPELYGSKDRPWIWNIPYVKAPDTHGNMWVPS
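Tdp1 1 nM final; 15 min RT w/ cpd; substrate 15 nM, 5 min; beads 10 ug/ml, 10 min; AlphaScreen read. Neg ctrl: no enzyme.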
DT40 TDP1 no CPT = qHTS for Inhibitors of human tyrosyl-DNA phosphodiesterase 1 (TDP1): qHTS in cells in absence of CPT; Potency, µM (series often up to 46.2 µM), without a hit: at the top dose activity change, negative = growth inhibition, hits mostly inhibitors; 15% of 420,000 active; DT40 Tdp1-/- hTDP1 cells, no CPT, ATP luminescence, 48 h; AID 686978, 2013; note: potency is the fitted concentration of half-maximal effect; nearly all actives have a fitted effect of over 55% in size
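Cells were dispensed at 400 per well, compounds added by pin tool, plates incubated ≥48 hr at 37 °C, then CellTiter-Glo added for 30 min at room temperature before luminescence reading. Line: DT40 Tdp1-/- complemented with hTDP1; camptothecin omitted.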
TDP1 cell CPT = DT40-hTDP1 cell growth loss with CPT; chicken DT40 Tdp1-/-;hTDP1 cells + 20 nM CPT, ATP luminescence, 48 h; Potency, µM (top dose mostly 46.2 µM), for inactives: at the highest dose activity change, negative = growth inhibition, hits mostly inhibitors; 12% of 420,000 active; AID 686979; note: potency is the fitted concentration of half-maximal effect; nearly all actives have a fitted effect of over 55% in size
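Chicken DT40 Tdp1-/- cells complemented with human TDP1, 400 cells/well, exposed to compounds plus 20 nM camptothecin for at least 48 h at 37 C; viability read as ATP content by CellTiter-Glo luminescence.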
Giardia kill = Giardia lamblia killing; Giardia lamblia trophozoite viability; activity change, % at 7.66 µM, hits read low; 0.15% of 340,000 active; in the data active = activity change below about -80%; inconclusive = between about -30% and that limit;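 note: parasites exposed to compound for two days anaerobically before the ATP read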
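Giardia lamblia trophozoites (100 cells/well) were incubated with compounds for 48 h at 37 deg C under anaerobic conditions. Viability was read as ATP content by one-step luminescence after 15-30 min at room temperature.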
IL1B secr inh = inhibitors of inflammasome signaling (IL-1 beta secretion). 4.7% of 360,000 active. activity change, % at 57.5 µM. THP-1 LPS/ATP IL-1B secretion, AlphaLISA, 16 h; active compounds read low. AID 743279; in the data active = activity change below about -50%; inconclusive = mostly about -30% to -49%
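Secreted IL-1B measured by AlphaLISA bead assay after 16 h compound exposure of THP-1 cells; compounds (final up to 57.5 uM) added 1 h before LPS (250 ng/mL) and ATP (1.25 mM) stimulation; lower signal means less secretion.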
ELG1 repair inh = blocks ELG1-dependent DNA repair in HEK293T cells; HEK293T ELG1-luciferase reporter, luminescence, 16 h; DNA damage induced by 5-fluorouridine; Potency, µM (doses to about 46.1 µM), inactives show top-dose activity change, negative = inhibition, most hits filed as inhibitors; 2.3% of 330,000 active; note: potency is the fitted concentration of half-maximal effect; nearly all actives have a fitted effect of over 55% in size
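DMSO vehicle served as the neutral condition. Each well held 2,000 cells given 5-fluorouridine plus compound; after 16 hr at 37 °C/5% CO2, ONE-Glo was added and luciferase measured 30 min later.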
Active calls of the source: *; u = inconclusive; x = not tested or not shown; ! = not confirmed by another sample; [ ] = remark or other dose. Rows were chosen to be rich in hits. Some 19% of all compounds tested hit in one or more screens of this group. Unless noted, calls come from the whole dose curve; as a rule, active = well fitted curve in the direction sought with a large enough effect; inconclusive = small, poorly fitted or top-dose-only effect, or another doubt; inactive = no such curve, though single readings can be large; an effect the other way counts as inactive or inconclusive. % is set by controls: 0 for no effect and ±100 for the full control effect.

SMILES | TDP1 block | DT40 TDP1 no CPT | TDP1 cell CPT | Giardia kill | IL1B secr inh | ELG1 repair inh
N#Cc1cccc(NC(=O)c2nc(-c3ccccc3)n(-c3ccccc3)n2)c1 | 6% | 18µM* | u | 33 | -20 | u
CC1=C(c2ccc(Cl)cc2)S(=O)(=O)N=C1N1CCN(c2cccc(C(F)(F)F)c2)CC1 | 9% | 21µM* | 8.2µM* | x | x | x
Nc1cc(-c2ccccc2)ccc1O | 7% | u | -20% | -5 | 14 | 8.2µM*!
CS(=O)(=O)N(CC(=O)N1CCN(c2ccccc2)CC1)c1cc(C(F)(F)F)ccc1Cl | 0% | -26% | u | 14 | 6 | -7%
CCCCCCC(=O)Nc1ccc2nc3c(=O)n(C)c(=O)n(C)c3nc2c1C | 5% | 3% | 3% | x | x | x
CCC1CCCCN1C(=O)CCc1nnc(Cc2cc(OC)ccc2OC)o1 (stereo not given) | x | -5% | -12% | -10 | 11 | u
O=C(Nc1cccc(Cl)c1)c1cc(-c2ccccc2)on1 | -1% | -5% | -20% | x | x | x
COc1cccc(CNCC(O)(c2ccc(Cl)cc2)c2ccc(Cl)cc2)c1 | 0% | 23µM* | 23µM* | -13 | -57* | u
Cc1cccc(N2CCN(C(=O)Cn3ncc4c([nH]c5ccccc54)c3=O)CC2C)c1 (stereo not given) | -2% | 15µM* | u | x | x | x
COc1ccccc1OCCn1c(=O)oc2ccc(C)cc21 | -2% | -15% | 2% | 13 | -2 | -3%
COc1cc2c(cc1OC)n(Cc1ccc([N+](=O)[O-])cc1)c(=O)n1nc(-c3ccccc3)nc21 | 5% | u | u | x | x | x
NC(=O)C1CCN(C2=C(NS(=O)(=O)c3ccccc3)C(=O)c3ccccc3C2=O)CC1 | 8% | u | -24% | 21 | 36 | u
Cc1ccc(CNS(=O)(=O)c2ccc(N3CCCCS3(=O)=O)cc2)cc1 | 4% | 16µM* | 12µM* | x | x | x
CCCOc1ccc(C(=O)NNC(=O)c2cccc(S(=O)(=O)N3CCN(C(C)=O)CC3)c2)cc1OC | -5% | 18% | -1% | -8 | -3 | 1%
CCCCCCn1c(=O)n2n(c1=O)[C@@H]1CN(S(=O)(=O)c3ccc(C)cc3)C[C@]1(O)[C@@H](OC(=O)NCc1ccccc1F)C2 | x | u | u | x | -1 | x
CCOc1ccccc1NC(=O)CN1CCC(C(=O)c2ccc(F)cc2)CC1 | 1% | 26µM* | 21µM* | 6 | -4 | u
COC(=O)C(NS(=O)(=O)c1cccc(S(=O)(=O)NC(C(=O)OC)c2ccccc2)c1)c1ccccc1 (stereo not given) | x | -3% | -14% | -7 | 19 | -22%
CCc1ccc(NC(=O)Cn2c(=O)n(-c3ccc(OC)cc3)c(=O)c3ccc(C(=O)NCc4ccc(C)cc4)cc32)cc1 | -2% | 7.3µM* | 10µM* | x | x | x
COc1cc(Nc2nc3ccccc3n3nnnc23)cc(OC)c1OC | 7% | 9.2µM* | 8.2µM* | -10 | -1 | u
O=c1c2ccccc2nc2c3ccccc3c(NCc3ccccn3)nn12 | 6% | 15µM* | u | -28 | u | u
Cc1cc(C)c2oc(C(=O)Nc3ccc(S(=O)(=O)N4CCCC(C)C4)cc3)cc(=O)c2c1 (stereo not given) | 5% | u | 15µM* | -6 | 11 | u
Cc1ccc2c(c1)[C@H]1[C@H](CO2)[C@H](c2ccccc2)[C@]2(C)C(=O)Nc3ccc(Br)cc3C(=O)N12 | 1% | 16µM* | u | 6 | u | u
COc1ccc(C2CC(c3ccccc3)=NN2S(=O)(=O)c2ccc(C)cc2)c(OC)c1 (stereo not given) | 3% | 7.3µM* | 8.2µM* | 12 | -6 | 18%
CCc1ccc(/C=C2\Oc3cc(OS(C)(=O)=O)ccc3C2=O)cc1 | 8% | u | u | -7 | -20 | -11%
O=C(/C=C/c1cccc([N+](=O)[O-])c1)NCCSCc1ccc(Cl)cc1Cl | 5% | 23µM* | 29µM* | -24 | -75* | u
SMILES | TDP1 block | DT40 TDP1 no CPT | TDP1 cell CPT | Giardia kill | IL1B secr inh | ELG1 repair inh
COc1ccc(-c2cc(C(F)(F)F)nc(SCC(=O)N3CCOCC3)n2)cc1OC | 0% | u | -18% | 16 | u | 8.2µM*
O=C1C=CN2CCOCC2C1 (stereo not given) | 1% | -3% | 5% | 5 | 18 | u
COc1ccccc1-c1nnc(C2CCN(C(=O)c3ccccc3C)CC2)o1 | 4% | -17% | u | x | x | x
CCOC(=O)c1ccccc1NC1(c2ccc(OC)cc2)C(=O)c2ccccc2C1=O | 4% | u | -23% | x | x | x
CC(C)c1nc2ccc(C(=O)NC(C)c3ccccc3)cc2o1 (stereo not given) | 5% | u | -26% | x | x | x
CC1=C(c2ccc(C)c(C)c2)S(=O)(=O)N=C1N1CCC(C(=O)NCc2ccccc2C)CC1 | 1% | -21% | -6% | x | x | x
N#C/C(=C\c1c(Oc2ccc(Cl)cc2)nc2ccccn2c1=O)C(=O)NC1CCS(=O)(=O)C1 (stereo not given) | 9% | u | -14% | -9 | -100* | 10%
CCC(COC)NC(=O)c1cnn(-c2ncc3c(n2)-c2ccccc2CCC3)c1C (stereo not given) | x | -26% | -24% | x | x | x
Cc1ccc(N2CCN(C(=O)c3cnn(-c4ccc(F)cc4F)c3C3CCN(C(=O)OC(C)(C)C)CC3)CC2)c(C)c1 | 4% | 23µM* | 16µM* | x | x | x
COc1ccc([N+](=O)[O-])cc1NC(=S)NC(C)=O | -14% | u | u | 1 | 4 | -2%
Cc1ccc(NC(=O)CCc2c[nH]c3ccccc23)nc1 | 7% | 2.6µM* | 2.6µM* | -3 | 31 | u
O=C(c1cccc(S(=O)(=O)N2CCc3ccccc32)c1)N1CCc2ccccc2C1 | 0% | u | u | -5 | u | u
CC(C)(CNc1ccc(S(=O)(=O)C(F)(F)F)cc1[N+](=O)[O-])N1CCOCC1 | 6% | u | u | -3 | -53* | 19%
Cc1c(Cl)cccc1NC(=O)c1ccc(-n2ccnc2)nc1 | 0% | 2% | -10% | 3 | -20 | -18%
CC(=O)OC1(C(C)=O)CCC2C3CC(C(F)(F)F)C4=CC(=O)CCC4(C)C3CCC21C (stereo not given) | x | 13µM* | u | -11 | -94* | x
COc1cc(Cl)c(C)cc1NC(=O)COc1ccc(C)nc1[N+](=O)[O-] | -1% | u | u | -4 | 11 | u
CC1CCCN(S(=O)(=O)c2ccc3c(c2)CCN3C(=O)CCC(=O)O)C1 (stereo not given) | 9% | 2% | 6% | x | x | x
COc1ccc(-c2nc(N3CCCCCC3)sc2C(=O)c2ccccc2)cc1 | -6% | 23µM* | u | 1 | -6 | u
